Assay outcomes as filed in PubChem BioAssay.
12-LOX inh: ALOX12 (human) lipoxygenase inhibition; purified 12hLO, xylenol orange hydroperoxide absorbance; AID 1671190; Potency, µM (top dose mostly 108 µM), for the others: at the highest dose activity change, negative = inhibition, hits mostly inhibitors; actives 1.1% (n = 580,000); P18054; further: potency means the concentration at half of the fitted maximal effect
Target sequence (P18054 whole entry, looked up): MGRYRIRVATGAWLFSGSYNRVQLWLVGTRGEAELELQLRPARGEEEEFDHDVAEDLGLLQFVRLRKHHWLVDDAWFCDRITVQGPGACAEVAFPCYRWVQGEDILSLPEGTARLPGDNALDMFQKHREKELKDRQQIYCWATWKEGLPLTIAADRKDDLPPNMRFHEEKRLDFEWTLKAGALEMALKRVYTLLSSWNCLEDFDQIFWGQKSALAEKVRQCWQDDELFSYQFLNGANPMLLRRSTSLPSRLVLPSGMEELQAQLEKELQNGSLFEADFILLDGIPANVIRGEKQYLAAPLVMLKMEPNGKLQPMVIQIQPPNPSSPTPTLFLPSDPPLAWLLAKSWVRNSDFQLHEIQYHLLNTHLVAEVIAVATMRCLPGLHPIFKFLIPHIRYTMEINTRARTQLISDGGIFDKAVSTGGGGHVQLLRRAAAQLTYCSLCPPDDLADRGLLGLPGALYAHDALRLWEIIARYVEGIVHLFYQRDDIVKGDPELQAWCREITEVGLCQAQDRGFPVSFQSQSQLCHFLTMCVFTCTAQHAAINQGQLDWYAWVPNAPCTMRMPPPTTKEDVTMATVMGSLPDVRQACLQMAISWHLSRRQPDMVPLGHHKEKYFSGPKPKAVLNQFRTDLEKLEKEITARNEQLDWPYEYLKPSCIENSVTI
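Purified human 12hLO (150 nM final) in 25 mM Hepes, 0.01% Triton X-100, pH 7.0 was preincubated 15 min at room temperature with compound. Then 40 uM arachidonic acid was added, 30 min. Hydroperoxide was read by Fe-XO absorbance ratio 573/405 nm.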
HT1080 IDH1KD tx: kills HT-1080 cells with IDH1 knockdown | HT-1080 IDH1 knockdown viability, ATP luminescence, 48 h | Potency, µM (doses to about 46.1 µM), inactives show at the highest dose activity, negative = toxicity, actives largely listed as cytotoxic | actives 2% (n = 360,000) | AID 686971;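 further: potency means the concentration at half of the fitted maximal effect; 0% = DMSO wells and -100% = cell-free medium wells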
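After a 2 h attachment period, IDH1KD HT-1080 cells took pin-transferred compound for 48 h at 37 °C; ATP-based luminescence after 10 min room-temperature reagent incubation reported viability.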
TDP1 cell CPT: DT40-hTDP1 cell growth loss with CPT | chicken DT40 Tdp1-/-;hTDP1 cells + 20 nM CPT, ATP luminescence, 48 h | Potency, µM (doses to about 46.2 µM), inactives show top-dose activity change, negative = growth inhibition, actives largely listed as inhibitors | actives 12% (n = 420,000) | AID 686979; further: potency means the concentration at half of the fitted maximal effect; nearly all actives have a fitted effect of over 55% in size
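Chicken DT40 Tdp1-/- cells complemented with human TDP1, 400 cells/well, exposed to compounds plus 20 nM camptothecin for at least 48 h at 37 C; viability read as ATP content by CellTiter-Glo luminescence.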
TDP1 cell noCPT: qHTS for Inhibitors of human tyrosyl-DNA phosphodiesterase 1 (TDP1): qHTS in cells in absence of CPT. Potency, µM (series often up to 46.2 µM), for the others: top-dose activity change, negative = growth inhibition, most hits filed as inhibitors. DT40 Tdp1-/- hTDP1 cells, no CPT, ATP luminescence, 48 h. actives 15% (n = 420,000); further: potency means the concentration at half of the fitted maximal effect; nearly all actives have a fitted effect of over 55% in size
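DT40 Tdp1-/-;hTDP1 cells, no CPT (DMSO vehicle only), 400 cells/well; compounds pin-transferred; ≥48 hr, 37 °C; CellTiter-Glo 30 min RT dark, luminescence read.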
IL1B secr inh: inflammasome signaling inhibition, IL-1 beta readout; THP-1 LPS/ATP IL-1B secretion, AlphaLISA, 16 h; hits give low values; activity change, % at 57.5 µM; actives 4.7% (n = 360,000); AID 743279; in the data active means activity change below about -50%; inconclusive means mostly about -30% to -49%
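Secreted IL-1B measured by AlphaLISA bead assay after 16 h compound exposure of THP-1 cells; compounds (final up to 57.5 uM) added 1 h before LPS (250 ng/mL) and ATP (1.25 mM) stimulation; lower signal means less secretion.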
HT1080-NT tox: kills 2HG-producing HT-1080-NT fibrosarcoma cells. actives 1.6% (n = 360,000). Potency, µM (top dose mostly 46.1 µM), inactives show top-dose activity, negative = less viability, most hits filed as cytotoxic. HT-1080-NT fibrosarcoma viability, CellTiter-Glo ATP luminescence, 48 h;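 further: NT is the 2HG producing partner of a matched IDH1 knockdown line; potency means the concentration at half of the fitted maximal effect; 0% = DMSO-treated cells and -100% = media-only wells without cells; nearly all actives have a fitted effect of over 55% in size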
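HT-1080-NT; 750 cells/well; 5% FBS RPMI; 48 h compound, 37 degrees C; CellTiter-Glo luminescence; curve fitting and curve-class assignment.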
Numbers without * were called inactive; [ ] = remark or other dose. Many of the other results were omitted from the sample, so hits are more common in it than they were. Unless noted, the call rests on the fitted dose curve; in most records, active means well fitted curve in the direction sought with a large enough effect; inconclusive means small, poorly fitted or top-dose-only effect, or another doubt; inactive means no such curve, though single readings can be large; an effect the other way counts as inactive or inconclusive. Unless noted, on the % scale 0 is the no-effect control and ±100 the full control effect.

O=C(NCc1cccnc1)c1ccc(NC(=O)c2cccc([N+](=O)[O-])c2)cc1 was read as 12-LOX inh 5%, HT1080 IDH1KD tx 3.7µM*, TDP1 cell CPT 15µM*, TDP1 cell noCPT -82%, IL1B secr inh -10 and HT1080-NT tox inconclusive.
For Cc1cc(C)c2oc(C(=O)Nc3onc4c3CC(C)CC4)cc(=O)c2c1 (stereo not given) the results were 12-LOX inh 3%.
`O=Cc1ccc(N2CCCC2)c([N+](=O)[O-])c1` gave 12-LOX inh -11%, HT1080 IDH1KD tx -8%, TDP1 cell CPT -7%, TDP1 cell noCPT -23%, IL1B secr inh 0 and HT1080-NT tox -3%.
`COCCNc1ncnc2ccc(-c3c(C)noc3C)cc12` gave 12-LOX inh inconclusive, TDP1 cell CPT 12µM* and TDP1 cell noCPT inconclusive.
Screening CCS(=O)(=O)NCc1ccnc(N2CCN(c3ccc(F)cc3)CC2)c1 returned 12-LOX inh 46%.
CC(NC(=O)CCc1ncc(-c2ccccc2Cl)o1)c1ccc(S(N)(=O)=O)cc1 (stereo not given) was read as 12-LOX inh -3%.
Screening Cc1ccc2nc(N3C(=O)C(O)=C(C(=O)c4ccco4)C3c3cccs3)sc2c1 (stereo not given) returned 12-LOX inh 18µM*, HT1080 IDH1KD tx inconclusive, TDP1 cell CPT inconclusive, TDP1 cell noCPT inconclusive, IL1B secr inh 66 and HT1080-NT tox inconclusive.
COc1ccc(C(=O)N2CCN(c3nc4cc(C)ccc4cc3C#N)CC2)c(OC)c1 was read as 12-LOX inh 0%, HT1080 IDH1KD tx -25%, TDP1 cell CPT 16µM*, TDP1 cell noCPT 16µM*, IL1B secr inh -59* and HT1080-NT tox -6%.
CC(=O)N1CCc2cc(NC(C)C(=O)Nc3ccc(OC(F)F)cc3)ccc21 (stereo not given) was read as 12-LOX inh 28%.
CCOc1ccc(S(=O)(=O)Nc2cnc3ccccc3c2)cc1 was read as 12-LOX inh -9%, HT1080 IDH1KD tx -13%, TDP1 cell CPT 18µM*, TDP1 cell noCPT 18µM*, IL1B secr inh 33 and HT1080-NT tox inconclusive.
O=C(NNC1=Nc2cccc3cccc1c23)c1ccc(Br)cc1 was read as 12-LOX inh inconclusive, HT1080 IDH1KD tx -29%, TDP1 cell CPT 12µM*, TDP1 cell noCPT 13µM*, IL1B secr inh 55 and HT1080-NT tox 0%.
For Cc1cccc(C)c1NC(=O)CCCSc1nnc(-c2ccc(F)cc2)n1-c1ccccc1 the results were 12-LOX inh -19%, HT1080 IDH1KD tx 1%, TDP1 cell CPT inconclusive, TDP1 cell noCPT inconclusive, IL1B secr inh -19 and HT1080-NT tox 6%.
For Cc1ccc(CNC(=O)Cc2csc(-c3ccccn3)n2)cc1F the results were 12-LOX inh -20%.
Screening Cc1ccc(C(=O)N2CCC(Cc3ccccc3)CC2)cc1S(=O)(=O)N1CCOCC1 returned 12-LOX inh inconclusive, HT1080 IDH1KD tx 4%, TDP1 cell CPT inconclusive, TDP1 cell noCPT 9.2µM*, IL1B secr inh -18 and HT1080-NT tox -3%.
`O=C(O)c1cc(-c2ccco2)[nH]n1` gave 12-LOX inh 0%, HT1080 IDH1KD tx 10%, TDP1 cell CPT -15%, TDP1 cell noCPT -2%, IL1B secr inh 14 and HT1080-NT tox 8%.
COc1ccc(F)cc1C(=O)C1CCCN(Cc2cn(C)c3ccccc23)C1 (stereo not given) was read as 12-LOX inh -4%, HT1080 IDH1KD tx inconclusive, TDP1 cell CPT 15µM*, TDP1 cell noCPT 13µM*, IL1B secr inh -78* and HT1080-NT tox inconclusive.
Screening CCOc1ccccc1Oc1ccc(CNC(=O)c2nccnc2N)cn1 returned 12-LOX inh 14%.
`c1ccc(OCC2CN(Cc3ccncc3)CC23CN(c2ccccc2)C3)cc1` (stereo not given) gave 12-LOX inh 30%[176 µM].
`Cc1ccc(C)c(N2CCN(C(=O)Cn3ncc4c([nH]c5ccc(C)cc54)c3=O)CC2)c1` gave 12-LOX inh 0%, HT1080 IDH1KD tx 16%, TDP1 cell CPT 15µM*, TDP1 cell noCPT 13µM*, IL1B secr inh 6 and HT1080-NT tox 15%.
For CC(C)N(Cc1ccccc1)C(=O)CN1C(=O)COc2ccc(S(=O)(=O)N3CCCCCC3)cc21 the results were 12-LOX inh inconclusive, HT1080 IDH1KD tx -5%, TDP1 cell CPT 15µM*, TDP1 cell noCPT 13µM*, IL1B secr inh -21 and HT1080-NT tox -12%.
For O=C(Nc1cccc(-c2cccc(Cl)c2)c1)C1CCN(Cc2nccs2)CC1 the results were 12-LOX inh 3%, HT1080 IDH1KD tx inconclusive, TDP1 cell CPT 9.2µM*, TDP1 cell noCPT 5.8µM*, IL1B secr inh -26 and HT1080-NT tox -23%.
Screening CCOc1ccc([C@@H]2CC=C(C(=O)O)[C@H](c3cccc(Cl)c3)N2S(=O)(=O)c2ccc(C)cc2)cc1 returned 12-LOX inh inconclusive, HT1080 IDH1KD tx 12%, TDP1 cell CPT inconclusive, TDP1 cell noCPT inconclusive, IL1B secr inh 40 and HT1080-NT tox 4%.
`CNC(=O)c1sc2nc(-c3ccc(OC)cc3)cn2c1C` gave 12-LOX inh -14%, HT1080 IDH1KD tx 5%, TDP1 cell CPT -10%, TDP1 cell noCPT inconclusive, IL1B secr inh -15 and HT1080-NT tox 13%.
CN(CC1CCCO1)S(=O)(=O)c1ccc(C(=O)Nc2nnc(-c3ccccc3)o2)cc1 (stereo not given) was read as 12-LOX inh -1%, HT1080 IDH1KD tx inconclusive, TDP1 cell CPT 18µM*, TDP1 cell noCPT 8.2µM*, IL1B secr inh 100 and HT1080-NT tox inconclusive.
